Inconclusive results are not listed. The source made the active and inactive calls. Unless noted, calls come from the whole dose curve.
How the values were obtained:
[1] = qHTS drug screen for cell cycle checkpoint inhibitors in PARPi-resistant BRCA-mutant ovarian cancer cell lines. (AID 1963452); settings: PEO1/OlaR viability, CellTiter-Glo luminescence, 96 h, stronger effect = lower value
In short: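 PEO1, PEO4 and PEO1/OlaR ovarian cancer cells, 600 per well, exposed 96 h at 37C to a dilution series. Viability read by CellTiter-Glo luminescence, normalized to DMSO and empty wells; activity summarized as Z-AUC.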

[2] = qHTS assay to identify inhibitors of the type 1 interferon - major histocompatibility complex class I in skeletal muscle: Counter screen cell viability and HiBit confirmation (AID 1347412; active = well fitted inhibition curve with a large enough effect; note: potency is the fitted concentration of half-maximal effect; for activity change, negative = inhibition: % is set by controls: 0 for no effect and ±100 for the full control effect; for all read-outs here: nearly all actives have a fitted effect of over 60% in size); settings: iHSKM muscle cells + IFN-b, HiBiT or CellTiter-Glo, 24 h; for activity change, negative = inhibition: at 45.9 µM (top of the series)
In short: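 Human myoblast knock-in line, 4.0 ng/ml IFN-beta stimulation, 24 h compound treatment. Endpoints: HiBiT lytic luminescence (HLA-B level) and CellTiter Glo (ATP). Dosing 12 concentrations, 3-fold steps, 46 uM highest final.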

[3] = measured here: PEO1 parental Z-AUC

| Compound | Z-AUC [1] | Z-AUC [1, 3] | Z-AUC ([1]; measured here: PEO4 Z-AUC) | Potency ([2]; HiBiT) | activity change, negative = inhibition ([2]; Viability) | Potency ([2]; Viability) |
| --- | --- | --- | --- | --- | --- | --- |
| CN1CCN(c2ccc(Nc3ncc4cc(C#N)c(=O)n(C5CCCC5)c4n3)cc2)CC1 | -0.464 (inactive) | 0.47 | 0.542 | 9.91 µM (active) | -23.1% (inactive) | – |
| N#C/C(=C1/Nc2ccccc2S1)c1ccnc(OCc2ccc(CN3CCOCC3)cc2)n1 | 0.822 (inactive) | 0.219 | -0.057 | – | – | – |
| C[C@H]1CN(C2COC2)CCN1c1ccc(Nc2cc(-c3ccnc(N4CCn5c(cc6c5CC(C)(C)C6)C4=O)c3CO)cn(C)c2=O)nc1 | -0.103 (inactive) | 0.727 | 0.518 | – | – | – |
| C=CC(=O)Nc1cc(N2CCN(CC)CC2)ccc1Nc1cc(N(C)C(=O)Nc2c(Cl)c(OC)cc(OC)c2Cl)ncn1 | 1.02 (inactive) | 0.686 | 0.736 | – | – | – |
| CO[C@@H]1[C@@H](O)[C@H](O)[C@@H](n2c3c(Cl)cccc3c3c4c(c5c6cccc(Cl)c6[nH]c5c32)C(=O)NC4=O)O[C@H]1CO | -0.593 (inactive) | -0.854 | -0.743 | 4.97 µM (active) | -21.4% (inactive) | – |
| CC[C@H]1CN2CCc3cc(OC)c(OC)cc3C2C[C@@H]1CC1NCCc2cc(OC)c(OC)cc21 (some centres not stated) | – | – | – | 0.279 µM (active) | – | – |
| CC(C)Oc1ccc(-c2nn([C@@H](C)c3oc4ccc(F)cc4c(=O)c3-c3cccc(F)c3)c3ncnc(N)c23)cc1F | 0.0255 (inactive) | -0.265 | -0.0554 | – | – | – |
| COC(=O)N(CC(=O)O)Cc1cccc(OCc2nc(-c3ccc(Cl)cc3)oc2C)c1 | 1.24 (inactive) | -0.00269 | 0.458 | – | – | – |
| C[C@@H]1Cc2c([nH]c3ccccc23)[C@@H](c2c(F)cc(/C=C/C(=O)O)cc2F)N1CC(C)(C)F | -0.309 (inactive) | -0.682 | -0.807 | – | – | – |
| CN1C[C@@H]2c3ccccc3Oc3ccc(Cl)cc3[C@H]2C1 | 1.28 (inactive) | 1.52 | 1.41 | – | – | – |
| CC[C@@H](Oc1cccc(CN(CCCOc2ccc(OC)cc2)c2nc3ccccc3o2)c1)C(=O)O | 1.26 (inactive) | 0.312 | 0.341 | – | – | – |
| CC[C@@H](C)[C@H]1O[C@]2(CC[C@@H]1C)C[C@@H]1C[C@@H](C/C=C(\C)[C@@H](O[C@@H]3C[C@H](OC)[C@H](O[C@H]4C[C@H](OC)[C@@H](O)[C@H](C)O4)[C@H](C)O3)[C@@H](C)/C=C/C=C3\CO[C@@H]4[C@@H](O)C(C)=C[C@@H](C(=O)O1)[C@]34O)O2 | – | – | – | 27.9 µM (active) | – | 31.3 µM (active) |

Source: PubChem BioAssay (NCATS)
